HUVEC tox IL1B: cytotoxicity in IL-1B stimulated HUVEC, primary screen, cytotoxicity control for IL-1B NFkB translocation project, imaging, Hoechst nuclear count, IL-1B stimulus | 94,000 compounds, 0.41% hits | cell count reduction, % at 2 µM | HUVEC cell count loss | AID 845, 2007;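 active = cell count reduction more than 3 SD above the screen-wide mean, cut at about 70% in these data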;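 also: normalized per plate to untreated control cells as the no-loss baseline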
IL1B NFkB inh: inhibitors of IL-1B driven NFkB p65 nuclear import, primary screen, imaging, HUVEC, IL-1B stimulus, high-content imaging | HUVEC IL-1B NFkB p65 nuclear translocation imaging | inhibition, % at 2 µM | 94,000 compounds, 0.43% hits;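 active = inhibition above about 30% together with a positive call from visual inspection of the well image, limit read from the data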;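 also: nuclear over cytoplasmic p65 intensity ratio measured by imaging; 0% = IL-1B stimulated DMSO wells and 100% = unstimulated DMSO wells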
Smad3 inh: Smad3/FoxH1 peptide binding inhibitors, primary screen, biochemical, TR-FRET; Mothers against decapentaplegic homolog 3 (Homo sapiens), P84022; TR-FRET Smad3/Dy647-FoxH1 peptide binding, europium anti-His; inhibition, % at 25 µM; 88,000 compounds, 0.29% hits; AID 630, 2007;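 active = compounds that reduce the energy-transfer binding signal between the protein and its labelled peptide by more than half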;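 also: 0% = Smad3 plus labelled peptide maximal FRET and 100% = peptide-only background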
Target sequence (P84022 whole entry, looked up): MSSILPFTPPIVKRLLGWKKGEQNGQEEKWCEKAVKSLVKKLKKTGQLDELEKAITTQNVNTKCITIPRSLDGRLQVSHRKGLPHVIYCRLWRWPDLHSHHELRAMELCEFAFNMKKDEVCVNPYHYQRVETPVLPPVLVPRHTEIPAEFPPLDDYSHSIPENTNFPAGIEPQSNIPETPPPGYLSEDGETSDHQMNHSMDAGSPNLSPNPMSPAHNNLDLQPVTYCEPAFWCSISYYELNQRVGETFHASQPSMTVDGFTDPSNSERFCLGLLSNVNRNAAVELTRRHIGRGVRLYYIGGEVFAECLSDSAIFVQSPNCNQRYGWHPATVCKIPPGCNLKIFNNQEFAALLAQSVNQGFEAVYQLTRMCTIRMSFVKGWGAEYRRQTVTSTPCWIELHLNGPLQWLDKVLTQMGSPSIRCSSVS
NFkB transloc pot: enhancers of NFkB p65 translocation in HUVEC – imaging, IL-1B stimulus, high-content imaging, primary screen | 94,000 compounds, 0.3% hits | activation, % at 2 µM | HUVEC IL-1B NFkB p65 nuclear translocation imaging;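 active = activation above 40%, about the mean plus 3 SD, also judged a hit on visual image review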;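 also: percent activation is computed from the nuclear over cytoplasmic p65 intensity ratio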
* hit, by the source's call; / = no result given. This is a sample that favours compounds with a hit; in the whole collection about 1.2% have one here.

SMILES	HUVEC tox IL1B	IL1B NFkB inh	Smad3 inh	NFkB transloc pot
NC(=O)C[C@H](N)C(N)=O	/	/	1	/
Cc1cc(C)c2c(=O)[nH]c(SCC(=O)NCc3ccccc3)nc2n1	-9	46*	-2	-46
COC(=O)C1=C(C)N(c2ccc(Cl)c(Cl)c2)C(=O)C1	-13	-55	6	55*
C/C(N[O-])=C(\C)[N+]([O-])=[Co].CC(=N\[O-])/C(C)=N/[O-].C[CH-][C@@H](C)O.c1ccncc1	/	/	66*	/
CC(=O)[C@@H](C)CCO[C@]1(C)OCC[C@@H]1C	/	/	-5	/
Cc1ccccc1C(O)c1ccncc1 (stereo not drawn)	14	6	/	-6
O=C(O)CC[C@@H](C(=O)O)N1C(=O)[C@@H]2[C@@H]3CC[C@@H](C3)[C@@H]2C1=O	/	/	-1	/
CC(=O)Nc1nnc(-c2ccc3c(c2)CCCC3)o1	6	3	-2	-3
CC(C)c1ccc(/C=C2/C=C(c3ccc4ccccc4c3)OC2=O)cc1	/	/	-9	/
COC(=O)C1=C(C)N(C)C(=O)NC1c1ccc(C)cc1 (stereo not drawn)	-42	1	9	-1
CCCn1c(=O)n(C)c(=O)c2c3oc(=O)c(NC(=O)c4ccc(F)cc4)cc3[nH]c21	/	/	-1	/
COc1ccc(N2CCN(C(=O)CSc3nnc4c(C)cc5cc(C)ccc5n34)CC2)cc1	92*	24	/	-24
O=S(=O)(Nc1ccccn1)c1ccc(Cl)cc1	/	/	-2	/
CCNS(=O)(=O)c1ccc(OC)c(C)c1	83*	63*	0	-63
COC(=O)C(/C=N/OCc1ccc([N+](=O)[O-])cc1)NC(=O)c1ccccc1 (stereo not drawn)	-3	-44	-2	44*
O=C(Oc1cc(-c2ccccc2)no1)c1ccc(Cl)cc1	/	/	8	/
Cc1ccc(C2=C(Cl)C(=O)C(c3ccc(C)cc3)=C(Cl)C2=O)cc1	/	/	52*	/
O=C1C2CCCN2C(c2ccccc2F)N1c1ccc(Cl)cc1 (stereo not drawn)	-18	-11	0	11
O=C(NCCCN1CCOCC1)C1CC(=O)N(CCc2ccccc2)C1 (stereo not drawn)	-12	3	/	-3
O=C(N[C@]1(C(=O)O)C[C@H]1c1ccccc1)c1ccccc1	/	/	8	/
CCOC(=O)C1=C(Cc2ccc(F)cc2)C(=O)c2ccccc2C1=O	1	-59	5	59*
CCCNC(=S)Nc1ccc(Br)cc1	92*	-8	/	8
Cc1ccc(OCC(=O)Nc2sc3c(c2C#N)CCC3)cc1	25	-59	/	59*
NC(CSS(=O)(=O)O)=N[C@H]1C[C@H]2CC[C@@H]1C2	/	/	15	/
CN1/C(=C\C(=O)c2ccco2)c2ccccc2CC1(C)C	7	34*	2	-35
SMILES	HUVEC tox IL1B	IL1B NFkB inh	Smad3 inh	NFkB transloc pot
Cc1n[nH]c(C)c1CCc1nc2c3ccccc3nc(SCC(=O)Nc3ccccc3F)n2n1	86*	9	7	-9
Cc1ccc(OCC(=O)N2CCCCCC2)c(C)c1	86*	-21	-5	21
S=c1nc(-c2nc(=S)[nH]c3c2CCCCCCCCCC3)c2c([nH]1)CCCCCCCCCC2	/	/	-2	/
Cc1cccc(NC(=O)c2cc(NC(=O)c3ccccc3)ccc2N2CCCCC2)c1	-6	-6	5	6
CC1(C)OC[C@@H]2O[C@H](n3cnc4c(N)nc(Cl)nc43)[C@H](OS(C)(=O)=O)[C@H]2O1	/	/	37	/
Cc1cc(=O)c2cccc(Br)c2[nH]1	90*	30*	10	-30
O=C(Nc1ccc(F)cc1F)c1ccc(COc2c(F)c(F)cc(F)c2F)o1	89*	-43	6	43*
CC(=O)Nc1ccccc1-c1nc2ccc(C(=O)N3CCN(c4ccccc4)CC3)cc2[nH]c1=O	-49	38*	8	-38
C[C@@]12CC[C@H]3c4ccc(O)cc4CC[C@@H]3[C@H]1C/C(=N\O)[C@H]2O	/	/	20	/
CCOC(=O)c1sc(NC(=O)CSc2n[nH]c(-c3ccccc3)n2)c(C#N)c1C	/	/	-6	/

Screening results deposited in PubChem BioAssay by several laboratories.
